Measured values from PubChem BioAssay.
The source made the active and inactive calls.

Legend:
[1] = tested on: PRMT1 (protein arginine N-methyltransferase 1); test: PRMT1 binders on small-molecule microarrays, primary screen, biochemical, small-molecule microarray, 635 nm fluorescence (AID 1088); conditions: small-molecule microarray binding, higher = more signal;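 note: binding of Prmt1 protein to compounds spotted on small-molecule microarray slides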
[2] = yeast growth modulation, basal conditions, primary screen, YJM789 clinical isolate, OD600, 24 h (AID 1089);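 note: growth of clinical yeast isolate S. cerevisiae YJM 789 seeded 1000 cells per well; test concentration not given here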; conditions: S. cerevisiae YJM789 growth, higher = more signal, called active from +8 up or from −8 down
[3] = fission yeast growth modulation, primary screen, strain 972, OD600, 24 h, no modulator (AID 1090);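 note: basal condition with compound alone and no growth modifier present; test concentration not given here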; conditions: S. pombe 972 growth, higher = more signal, called active from +8 up or from −8 down
[4] = S. cerevisiae growth modulation with rapamycin, primary screen, strain BY4716, OD600, 96 h (AID 1091); conditions: higher = more signal, called active from +8 up or from −8 down; note: test concentration not given here
[5] = target: Torsin-1A-interacting protein 2 (Homo sapiens) (UniProt Q8NFQ8); test: LULL1 binders on small-molecule microarray, primary screen, cell lysate, human LULL1 lysate, 635/667 nm fluorescence (AID 1092); conditions: hLULL1 lysate binding, 635 nm fluorescence, higher = more signal;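 note: probe is lysate of COS7 cells overexpressing human LULL1; score merges per-feature 667 nm fluorescence with signal-to-noise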
Chain of Torsin-1A-interacting protein 2 (Homo sapiens) (Q8NFQ8 whole entry, looked up): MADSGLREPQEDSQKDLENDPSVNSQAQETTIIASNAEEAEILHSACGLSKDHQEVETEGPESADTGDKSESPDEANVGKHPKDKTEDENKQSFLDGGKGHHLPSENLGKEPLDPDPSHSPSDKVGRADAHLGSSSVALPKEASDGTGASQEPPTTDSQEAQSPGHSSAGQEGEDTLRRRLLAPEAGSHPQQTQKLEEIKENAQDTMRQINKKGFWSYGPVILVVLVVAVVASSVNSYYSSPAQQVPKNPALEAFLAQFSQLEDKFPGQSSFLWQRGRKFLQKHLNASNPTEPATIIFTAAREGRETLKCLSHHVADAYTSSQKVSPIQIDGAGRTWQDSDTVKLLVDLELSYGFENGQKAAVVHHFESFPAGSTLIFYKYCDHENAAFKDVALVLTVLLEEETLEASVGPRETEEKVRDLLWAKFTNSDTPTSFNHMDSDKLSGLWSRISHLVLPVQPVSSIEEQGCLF

[6] = E. coli growth modulation, two-sided OD650, primary screen, E. coli filamentation project, strain DRC41, 24 h (AID 1093); conditions: OD650, 24 h, higher = more signal, called active from +8 up or from −8 down;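 note: MC1000 strain lacking acrAB efflux and sulA so SOS filamentation is blocked; test concentration not given here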
[7] = small-molecule microarray binders of probe aLefty2, primary screen, biochemical, biotinylated probe, 635/667 nm fluorescence (AID 1094); conditions: higher = more signal;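 note: score merges spot fluorescence near 667 nm with spot signal-to-noise ratio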
[8] = tested on: Noggin (protein binding on small-molecule microarray); test: Noggin binders on small-molecule microarray, primary screen, biochemical, 635/667 nm fluorescence (AID 1095); conditions: 635 nm fluorescence, higher = more signal;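 note: score merges 667 nm feature fluorescence with signal to noise over triplicate slides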
[9] = target: Neurogenic locus notch homolog protein 3 (Homo sapiens) (UniProt Q9UM47); test: NOTCH3 binders on small-molecule microarray, primary screen, biochemical, 635/667 nm fluorescence (AID 1096); conditions: NOTCH3 binding, 635 nm fluorescence, higher = more signal
Chain of Neurogenic locus notch homolog protein 3 (Homo sapiens) (Q9UM47 whole entry, looked up): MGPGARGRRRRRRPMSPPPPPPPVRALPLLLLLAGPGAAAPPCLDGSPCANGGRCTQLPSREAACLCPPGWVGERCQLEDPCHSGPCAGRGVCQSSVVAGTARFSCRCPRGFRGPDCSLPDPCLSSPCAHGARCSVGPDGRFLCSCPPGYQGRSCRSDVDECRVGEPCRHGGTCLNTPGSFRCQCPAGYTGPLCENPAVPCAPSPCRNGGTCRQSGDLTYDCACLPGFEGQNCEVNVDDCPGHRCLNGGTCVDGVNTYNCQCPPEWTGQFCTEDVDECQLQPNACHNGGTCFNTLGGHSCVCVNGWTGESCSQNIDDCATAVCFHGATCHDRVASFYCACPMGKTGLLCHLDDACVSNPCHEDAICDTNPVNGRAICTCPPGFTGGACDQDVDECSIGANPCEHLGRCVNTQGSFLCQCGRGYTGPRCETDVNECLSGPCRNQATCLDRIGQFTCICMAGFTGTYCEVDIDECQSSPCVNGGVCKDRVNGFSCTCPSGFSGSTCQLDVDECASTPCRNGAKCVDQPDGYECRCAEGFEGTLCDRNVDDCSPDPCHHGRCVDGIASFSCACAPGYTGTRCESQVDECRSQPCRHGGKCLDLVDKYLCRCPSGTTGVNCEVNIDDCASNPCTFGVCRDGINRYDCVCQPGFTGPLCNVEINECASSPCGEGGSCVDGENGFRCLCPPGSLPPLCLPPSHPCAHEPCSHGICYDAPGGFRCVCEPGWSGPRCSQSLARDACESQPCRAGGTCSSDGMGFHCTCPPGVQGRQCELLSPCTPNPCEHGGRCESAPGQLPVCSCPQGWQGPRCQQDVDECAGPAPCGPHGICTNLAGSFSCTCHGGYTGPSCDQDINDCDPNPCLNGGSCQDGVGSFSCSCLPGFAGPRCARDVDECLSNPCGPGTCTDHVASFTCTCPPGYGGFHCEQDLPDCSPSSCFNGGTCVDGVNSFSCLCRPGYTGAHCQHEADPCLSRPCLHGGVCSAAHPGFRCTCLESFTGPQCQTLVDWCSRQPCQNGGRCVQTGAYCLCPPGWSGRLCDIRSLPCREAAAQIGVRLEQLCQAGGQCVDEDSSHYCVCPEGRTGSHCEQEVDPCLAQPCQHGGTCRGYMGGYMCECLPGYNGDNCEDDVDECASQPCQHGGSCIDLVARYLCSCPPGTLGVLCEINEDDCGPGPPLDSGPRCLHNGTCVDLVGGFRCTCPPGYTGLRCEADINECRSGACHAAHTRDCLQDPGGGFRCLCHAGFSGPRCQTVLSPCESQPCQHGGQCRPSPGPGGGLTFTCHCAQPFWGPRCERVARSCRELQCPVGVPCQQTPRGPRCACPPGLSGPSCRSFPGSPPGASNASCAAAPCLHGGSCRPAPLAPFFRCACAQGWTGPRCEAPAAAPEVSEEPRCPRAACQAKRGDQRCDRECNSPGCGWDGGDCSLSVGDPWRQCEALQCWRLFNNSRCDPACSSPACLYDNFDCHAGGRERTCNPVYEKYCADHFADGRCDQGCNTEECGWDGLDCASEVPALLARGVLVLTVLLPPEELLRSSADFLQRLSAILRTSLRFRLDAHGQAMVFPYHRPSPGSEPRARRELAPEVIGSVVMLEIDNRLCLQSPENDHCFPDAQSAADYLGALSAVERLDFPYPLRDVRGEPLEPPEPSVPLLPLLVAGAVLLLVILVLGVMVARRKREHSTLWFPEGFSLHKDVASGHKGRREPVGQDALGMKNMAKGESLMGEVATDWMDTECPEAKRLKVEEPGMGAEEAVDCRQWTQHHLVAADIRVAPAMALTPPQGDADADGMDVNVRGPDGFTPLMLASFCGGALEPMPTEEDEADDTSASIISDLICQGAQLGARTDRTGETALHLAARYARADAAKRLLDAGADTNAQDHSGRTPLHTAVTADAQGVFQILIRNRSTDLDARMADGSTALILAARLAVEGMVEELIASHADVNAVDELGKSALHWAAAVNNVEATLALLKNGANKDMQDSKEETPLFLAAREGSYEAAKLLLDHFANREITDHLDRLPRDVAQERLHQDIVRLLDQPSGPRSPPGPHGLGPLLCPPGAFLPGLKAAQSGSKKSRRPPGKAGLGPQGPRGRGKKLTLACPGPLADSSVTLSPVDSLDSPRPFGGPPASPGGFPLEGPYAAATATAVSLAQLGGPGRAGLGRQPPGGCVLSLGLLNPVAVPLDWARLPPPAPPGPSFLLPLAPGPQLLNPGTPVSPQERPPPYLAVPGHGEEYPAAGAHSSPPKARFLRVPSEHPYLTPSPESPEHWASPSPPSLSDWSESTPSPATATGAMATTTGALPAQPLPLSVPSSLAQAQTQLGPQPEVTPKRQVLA

[10] = small-molecule microarray binders of probe aEGFR, primary screen, biochemical, biotinylated probe, 635/667 nm fluorescence (AID 1097); conditions: higher = more signal;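 note: probe is a biotinylated anti-EGFR antibody binding compounds printed on slides; score combines fluorescence near 667 nm and signal to noise of each spot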
[11] = tested on: Plasmodium falciparum Sir2 (PF13_0152, Sir2A); test: pfSir2 binders on small-molecule microarrays, primary screen, biochemical, small-molecule microarray, 635 nm fluorescence (AID 1098); conditions: small-molecule microarray binding, fluorescence 635 nm; higher = more signal;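 note: score merges spot fluorescence intensity with its signal-to-noise ratio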
[12] = small-molecule microarray binders of probe aDKK1, primary screen, biochemical, biotinylated probe, 635/667 nm fluorescence (AID 1099); conditions: higher = more signal;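 note: score merges 667nm spot fluorescence with signal to noise across triplicate slides; reference of the scale not given here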
[13] = small-molecule microarray binders of probe aCHRDL2, primary screen, biochemical, biotinylated probe, 635/667 nm fluorescence (AID 1100); conditions: higher = more signal
[14] = splicing luciferase reporter signal modulators, primary screen, spliceosome inhibition project, cell-based, HEK293, splice +/- reporter (AID 1101); conditions: luminescence, 24 h, higher = more signal, called active from +8 up or from −8 down;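 note: HEK293 cells carrying a splicing-competent luciferase reporter gene; test concentration not given here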
[15] = target: Fibroblast growth factor 10 (Homo sapiens) (UniProt O15520); test: FGF10 binders on small-molecule microarrays, primary screen, biochemical, small-molecule microarray, 635 nm fluorescence (AID 1102); conditions: FGF10 binding, fluorescence 635 nm, higher = more signal
Chain of Fibroblast growth factor 10 (Homo sapiens) (O15520 whole entry, looked up): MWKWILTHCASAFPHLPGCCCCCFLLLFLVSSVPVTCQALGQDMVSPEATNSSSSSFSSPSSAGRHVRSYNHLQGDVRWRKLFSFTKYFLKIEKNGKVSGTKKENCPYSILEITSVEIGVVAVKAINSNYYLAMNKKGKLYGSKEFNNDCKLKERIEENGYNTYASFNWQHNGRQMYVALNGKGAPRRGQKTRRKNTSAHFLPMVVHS

[16] = tested on: glycogen synthase kinase-3 (GSK3A per assay name; protocol says GSK3B); test: GSK3 binders on small-molecule microarrays, primary screen, biochemical, small-molecule microarray, 635 nm fluorescence, GSK3A (AID 1103); conditions: small-molecule microarray binding, fluorescence 635 nm; higher = more signal; note: the record names both GSK3A and GSK3B
[17] = target: Epidermal growth factor receptor (Homo sapiens) (UniProt P00533); test: EGFR binders on small-molecule microarrays, primary screen, biochemical, small-molecule microarray, 635 nm fluorescence (AID 1104); conditions: EGFR binding, higher = more signal;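 note: score merges 667 nm emission intensity with spot signal to noise over triplicate slides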
Chain of Epidermal growth factor receptor (Homo sapiens) (P00533 whole entry, looked up): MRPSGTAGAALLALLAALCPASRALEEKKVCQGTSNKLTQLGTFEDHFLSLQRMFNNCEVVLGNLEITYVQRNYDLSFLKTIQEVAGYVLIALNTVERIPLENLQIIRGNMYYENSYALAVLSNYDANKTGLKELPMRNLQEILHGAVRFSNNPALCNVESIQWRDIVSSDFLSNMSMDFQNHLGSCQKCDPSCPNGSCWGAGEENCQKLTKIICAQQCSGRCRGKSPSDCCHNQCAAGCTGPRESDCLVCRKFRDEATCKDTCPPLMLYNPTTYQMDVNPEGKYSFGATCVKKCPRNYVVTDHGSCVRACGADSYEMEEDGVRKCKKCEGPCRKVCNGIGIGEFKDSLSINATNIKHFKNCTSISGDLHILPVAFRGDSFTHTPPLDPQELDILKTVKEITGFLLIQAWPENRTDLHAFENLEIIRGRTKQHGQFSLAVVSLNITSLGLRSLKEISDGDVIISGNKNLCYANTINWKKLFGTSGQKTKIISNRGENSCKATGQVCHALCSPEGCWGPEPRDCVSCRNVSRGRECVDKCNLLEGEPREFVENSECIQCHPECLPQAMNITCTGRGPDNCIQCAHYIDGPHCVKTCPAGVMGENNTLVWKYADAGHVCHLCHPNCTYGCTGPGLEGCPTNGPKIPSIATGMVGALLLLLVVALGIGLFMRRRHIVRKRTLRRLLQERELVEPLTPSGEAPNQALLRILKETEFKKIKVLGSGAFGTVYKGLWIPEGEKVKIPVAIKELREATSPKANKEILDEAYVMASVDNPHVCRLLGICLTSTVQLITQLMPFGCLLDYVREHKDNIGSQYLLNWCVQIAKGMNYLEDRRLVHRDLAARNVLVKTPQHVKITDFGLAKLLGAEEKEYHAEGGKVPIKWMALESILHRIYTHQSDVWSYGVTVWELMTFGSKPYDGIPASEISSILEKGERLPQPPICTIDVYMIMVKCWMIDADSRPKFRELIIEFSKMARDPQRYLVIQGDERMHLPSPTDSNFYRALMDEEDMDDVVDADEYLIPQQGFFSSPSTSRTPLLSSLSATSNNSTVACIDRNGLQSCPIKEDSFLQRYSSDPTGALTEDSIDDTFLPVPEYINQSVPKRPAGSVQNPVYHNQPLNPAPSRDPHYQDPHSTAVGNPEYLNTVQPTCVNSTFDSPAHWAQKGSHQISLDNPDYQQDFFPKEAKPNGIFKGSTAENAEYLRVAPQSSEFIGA

[18] = target: Follistatin-related protein 3 (Homo sapiens) (UniProt O95633); test: FSTL3 binders on small-molecule microarrays, primary screen, biochemical, small-molecule microarray, 635 nm fluorescence (AID 1105); conditions: FSTL3 binding, higher = more signal;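 note: score merges emission near 667 nm and signal to noise per printed spot across three slides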
Chain of Follistatin-related protein 3 (Homo sapiens) (O95633 whole entry, looked up): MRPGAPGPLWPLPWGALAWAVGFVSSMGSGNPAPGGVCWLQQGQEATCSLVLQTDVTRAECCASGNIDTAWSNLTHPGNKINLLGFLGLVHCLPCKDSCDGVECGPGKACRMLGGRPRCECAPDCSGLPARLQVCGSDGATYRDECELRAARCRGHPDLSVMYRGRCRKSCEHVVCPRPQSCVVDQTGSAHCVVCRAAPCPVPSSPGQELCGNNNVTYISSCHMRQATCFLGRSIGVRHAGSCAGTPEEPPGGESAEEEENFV

[19] = target: Dickkopf-related protein 1 (Homo sapiens) (UniProt O94907); test: DKK1 binders on small-molecule microarrays, primary screen, biochemical, small-molecule microarray, 635 nm fluorescence scan (AID 1106); conditions: DKK1 binding, higher = more signal;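 note: score merges emission near 667 nm with signal to noise over three replicate slides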
Chain of Dickkopf-related protein 1 (Homo sapiens) (O94907 whole entry, looked up): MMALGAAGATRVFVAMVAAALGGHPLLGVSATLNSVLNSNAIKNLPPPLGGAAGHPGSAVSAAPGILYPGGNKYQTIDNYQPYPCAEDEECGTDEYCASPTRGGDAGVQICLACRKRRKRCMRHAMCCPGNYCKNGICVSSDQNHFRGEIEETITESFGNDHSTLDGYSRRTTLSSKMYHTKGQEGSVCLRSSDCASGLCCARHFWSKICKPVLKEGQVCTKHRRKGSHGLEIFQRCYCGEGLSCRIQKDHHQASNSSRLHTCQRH

[20] = tested on: Inhibin beta A chain (activin A); test: INHBA (activin A) binders on microarrays, primary screen, biochemical, small-molecule microarray, 635 nm fluorescence scan (AID 1107); conditions: small-molecule microarray binding, higher = more signal;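 note: mouse activin A protein probed at 4.33 µg/mL on printed slides; score merges bound-protein fluorescence near 667 nm with spot signal-to-noise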

SMILES | composite z-score [1] | z-score [2] | z-score [3] | z-score [4] | composite z-score [5] | z-score [6] | composite z-score [7] | composite z-score [8] | composite z-score [9] | composite z-score [10] | composite z-score [11] | composite z-score [12] | composite z-score [13] | z-score [14] | composite z-score [15] | composite z-score [16] | composite z-score [17] | composite z-score [18] | composite z-score [19] | composite z-score [20]
CC(C)=CCCC(C)=CC(O)C1C=CC2C(=O)NC(=O)C2N1Nc1ccccn1 (stereo not given) | 1.56 | -1.17 (inactive) | 0.504 (inactive) | -0.952 (inactive) | 1.8 | -0.978 (inactive) | 0.212 | 1.36 | 1.11 | 0.186 | 1.52 | 0.0536 | -0.319 | -0.121 (inactive) | 1.46 | 1.29 | 1.68 | 1.55 | 1.76 | 1.6
CCCCC(=C=CC[C@H](O)c1ccc(CO)o1)CCO | 1.49 | 0.978 (inactive) | -1.17 (inactive) | -0.0978 (inactive) | 1.59 | -0.14 (inactive) | -0.258 | 1.31 | 0.683 | -0.0041 | 1.17 | -0.0027 | -0.485 | 0.263 (inactive) | 0.738 | 0.514 | -0.0244 | 0.484 | -0.0878 | 0.839
CCCC=C(CCC)[C@@H](NC(=O)OCC(C)C)c1ccc(C(=O)OC)cc1 | 0.586 | -0.245 (inactive) | 0.354 (inactive) | -0.894 (inactive) | 0.893 | 0.0664 (inactive) | 0.0506 | 0.421 | 0.621 | -0.123 | 0.458 | -0.315 | -0.411 | -2.36 (inactive) | 0.674 | 0.788 | 0.471 | 0.414 | 0.85 | -0.155
C=CCNC(=O)[C@H]1[C@@H]2C(=O)O[C@@H](c3ccccc3)[C@@H](c3ccccc3)N2[C@@H](c2ccc(OCCO)cc2)[C@]12C(=O)Nc1ccc(C#CC3(O)CCCCCC3)cc12 | 1.53 | 2.3 (inactive) | 1.42 (inactive) | 5.09 (inactive) | 2.11 | 1.61 (inactive) | 0.323 | 1.4 | 1.08 | 0.0432 | 1.19 | 0.514 | 0.446 | -0.313 (inactive) | 1.29 | 1.3 | 0.982 | 1.29 | 0.527 | 0.996
Cc1ccc(N2C(=O)c3ccccc3[C@](C)(C(=O)NCCCN(C)C)[C@@H]2c2ccc(CO)cc2)nc1 | 0.409 | -0.903 (inactive) | -0.808 (inactive) | -1.51 (inactive) | 2.93 | -0.677 (inactive) | -0.0405 | -0.817 | -0.681 | -0.209 | 0.485 | -0.0971 | 0.451 | 0.055 (inactive) | -0.47 | -1.21 | -1.1 | -0.444 | -0.599 | 0.573
COC(=O)C(CC#Cc1ccc2c(c1)[C@]1(C(=O)N2)[C@H](c2ccc(OCCO)cc2)N2[C@H](c3ccccc3)[C@H](c3ccccc3)OC(=O)[C@H]2[C@@H]1C(=O)N1CCCCCCC1)C(=O)OC | 1.54 | 1.37 (inactive) | 0.736 (inactive) | 2.56 (inactive) | 3.95 | -0.611 (inactive) | 1.54 | 1.84 | 1.03 | 1.17 | 1.8 | 2.65 | 1.3 | 0.191 (inactive) | 1.18 | 1.37 | 1.64 | 1.63 | 2.14 | 1.64
COC(=O)C1=CC(CCCO)=CC(c2cccs2)N(Cc2cc3c(cc2Br)OCO3)C=C1C(=O)OC (stereo not given) | 1.56 | 0.74 (inactive) | -0.997 (inactive) | 0.132 (inactive) | 3.17 | 0.923 (inactive) | 0.109 | 0.404 | 1.12 | 0.236 | 1.53 | 0.718 | 0.628 | -0.478 (inactive) | 1.17 | 1.3 | 0.511 | 0.908 | 0.166 | 1.01
CCCC#C[Si](O[C@H](CC)c1cn(Cc2ccccc2)nn1)(C(C)C)C(C)C | 1.49 | -1.25 (inactive) | -14.6 (active) | -3.55 (inactive) | 1.72 | 0.657 (inactive) | 0.052 | 1.31 | 1.09 | 0.0458 | 0.524 | 0.109 | -0.263 | -0.539 (inactive) | 0.852 | 0.49 | 0.375 | 1.11 | 0.576 | -0.0374
O=C1C2C=CC(C(O)c3c(F)cccc3Cl)N(Nc3ccc([N+](=O)[O-])cc3)C2C(=O)N1c1ccccc1 (stereo not given) | 1.55 | -1.01 (inactive) | 1.35 (inactive) | 4.59 (inactive) | 3.54 | 0.636 (inactive) | 0.13 | 0.432 | 1.09 | -0.0021 | 0.77 | -0.124 | -0.0918 | -0.108 (inactive) | 1.2 | 1.27 | 0.518 | 1.45 | 0.875 | 0.191
COC(=O)[C@]1(Cc2ccccc2)N=C(c2ccc(OCCCO)cc2)O[C@@H]1c1ccccc1CN=[N+]=[N-] | 1.56 | 0.738 (inactive) | 0.237 (inactive) | 34.8 (active) | 2.34 | -0.156 (inactive) | 0.0647 | 0.615 | 0.399 | -0.0967 | 0.965 | 0.266 | 0.98 | 1.76 (inactive) | 0.506 | 0.509 | -0.296 | 0.175 | -0.0456 | 0.702
